High-throughput results as filed in PubChem BioAssay.
Rows were chosen to be rich in hits. Some 28% of all compounds tested hit in one or more screens of this group.
CD11b adhes enh: enhancers of human CD11b/CD18 binding to fibrinogen; P05107+P11215; K562 CD11b/CD18 adhesion to fibrinogen, ATPlite luminescence; activation, % at 10 µM; actives 0.07% (n = 93,000); AID 1499;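 active = 10 µM primary screen giving 50% or more activity, confirmed by 40% or more on retest at that dose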
CYP2C9 act: activators of human CYP2C9; P11712; recombinant CYP2C9, luciferin-H conversion, luminescence; active compounds read high; factor 1 = untreated enzyme, 0 = blocked; actives 1.4% (n = 96,000); activation factor at 5 µM;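 active = activation factor of 2 or more for CYP2C9 at a 5 µM dose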;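 also: 0 = sulfaphenazole-blocked wells and 1 = vehicle-only wells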
CD11b adhes inh: blocks human CD11b/CD18 adhesion to fibrinogen; P05107+P11215; K562 CD11b/CD18 adhesion to fibrinogen, ATPlite luminescence; Mn2+ added to activate the integrin; inhibition, % at 10 µM; actives 0.54% (n = 93,000); AID 1497;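 active = primary inhibition of 50% or more at 10 µM, then 40% or more on retest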
CYP2C9 inhib: blocks human cytochrome P450 2C9; P11712; CYP2C9 Supersomes, luciferin-H conversion, luminescence; inhibition, % at 5 µM; actives 20% (n = 96,000); AID 777;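 active = blocking of liver enzyme CYP2C9 beyond about 50% at 5 µM, limit read from the data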
CYP2C19 inh: blocks human cytochrome P450 2C19 | inhibition, % at 5 µM | actives 21% (n = 96,000) | CYP2C19 Supersomes, luciferin-H EGE luminescence, 30 min | P33261;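 active = CYP2C19 inhibition above a set limit at 5 µM in the primary screen, cut at about 50% in these data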;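 also: plate controls were negative control wells for no effect and 2.5 mM tranylcypromine positive control for full effect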
Target sequence (P33261 whole entry, looked up): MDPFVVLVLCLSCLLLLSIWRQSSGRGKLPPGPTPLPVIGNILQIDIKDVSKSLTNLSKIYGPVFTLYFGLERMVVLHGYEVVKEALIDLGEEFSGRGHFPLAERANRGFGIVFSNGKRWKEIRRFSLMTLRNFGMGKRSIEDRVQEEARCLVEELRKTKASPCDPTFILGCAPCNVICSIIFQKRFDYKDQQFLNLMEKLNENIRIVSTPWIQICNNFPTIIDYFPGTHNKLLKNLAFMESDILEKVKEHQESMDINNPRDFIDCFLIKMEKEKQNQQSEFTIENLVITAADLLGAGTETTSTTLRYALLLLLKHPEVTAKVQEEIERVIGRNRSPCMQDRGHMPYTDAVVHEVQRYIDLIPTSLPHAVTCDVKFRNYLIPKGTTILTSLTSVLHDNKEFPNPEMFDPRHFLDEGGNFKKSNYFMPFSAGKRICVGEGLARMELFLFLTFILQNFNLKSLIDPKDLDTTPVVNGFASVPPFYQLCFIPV
CYP2C19 act: activators of human cytochrome P450 2C19. P33261. recombinant CYP2C19, luciferin-H EGE luminescence; active compounds read high; 0 = fully inhibited enzyme, 1 = untreated enzyme. activation factor at 5 µM. 96,000 tested, under 10 active. AID 1025;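 active = activation factor of at least 2 at 5 µM in the primary screen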;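 also: 0 = wells with 2.5 mM tranylcypromine and 1 = vehicle-only wells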
* = called active by the depositor; . = no result shown.

SMILES | CD11b adhes enh | CYP2C9 act | CD11b adhes inh | CYP2C9 inhib | CYP2C19 inh | CYP2C19 act
COc1ccc2cc(C3(C)NC(=O)N(CC(=O)Nc4c(C)n(C)n(-c5ccccc5)c4=O)C3=O)ccc2c1 (stereo not drawn) | 1 | . | -1 | . | . | .
CCOC(=O)c1cc(C#N)c(SCc2cccc3ccccc23)nc1C | 12 | 1.1 | 11 | -8 | 0 | 1
CC1=C(C(=O)Nc2ccc(C)cc2)C(c2ccc(C)o2)C2=C(CC(C)(C)CC2=O)N1 (stereo not drawn) | 2 | 1 | 21 | 1 | -4 | 1
COC(=O)c1ccc(CN2C(=O)NC3(CCCCC3C)C2=O)o1 (stereo not drawn) | -4 | 1.1 | -6 | -8 | 9 | 0.9
Cc1cc(OCC(=O)Nc2ccncc2)ccc1Br | -10 | 0 | 77* | 99* | 100* | 0
O=C(NCSc1ccnc(SCNC(=O)c2ccc(F)cc2)n1)c1ccc(F)cc1 | 75 | 0.9 | -22 | 8 | 6 | 0.9
COc1cc2c3c(c1)C1(C(=O)N3C(C)(C)C=C2C)C(C#N)=C(N)Oc2cc(C)oc(=O)c21 (stereo not drawn) | -2 | 0.7 | 11 | 27 | 55* | 0.4
Cc1ccc2cc(CN(CC3CCCO3)C(=S)Nc3ccccc3)c(=O)[nH]c2c1C (stereo not drawn) | -2 | . | 7 | . | . | .
Cc1ccccc1CNC(=O)c1ccccc1C | -3 | 0.9 | -20 | 9 | 54* | 0.5
CCOc1ncccc1C(=O)OCC(=O)Nc1ncc(C(F)(F)F)cc1Cl | -2 | 0.7 | -9 | 26 | 62* | 0.4
CC1Cc2ccccc2N1C(=O)CSc1nc2ccccc2n1CC(=O)N1CCOCC1 (stereo not drawn) | 12 | 0.6 | -1 | 44 | -2 | 1
CCCCNC(=O)COC(=O)c1ccc(Cl)c(S(=O)(=O)N2CCCC2)c1 | -1 | 0.8 | 1 | 25 | 74* | 0.3
Cc1n[nH]c(C)c1S(=O)(=O)N1CCOCC1 | . | 1.2 | . | -19 | -20 | 1.2
Cc1ccc(N(C(C)C(=O)N2CCCCC2)S(C)(=O)=O)cc1C (stereo not drawn) | 2 | 0.9 | -15 | 6 | 82* | 0.2
Cc1ccc(N(C(=O)Cn2nnc(-c3cccs3)n2)C(C(=O)NC2CCCC2)c2ccncc2)cc1 (stereo not drawn) | . | 0.5 | . | 54* | 46 | 0.5
COc1ccc(N(CC(=O)N/N=C/c2ccc(-c3ccc([N+](=O)[O-])cc3)o2)S(=O)(=O)c2ccc(C)cc2)cc1 | 68 | . | -18 | . | . | .
CC(=O)Nc1ccc(C(=O)OCC(=O)N(Cc2ccccc2)C(C)(C)C)cc1 | 3 | 0.3 | -1 | 71* | 79* | 0.2
Cc1nnc(SCC(=O)N2CC(=O)Nc3ccccc32)n1C | -5 | 1 | -20 | 1 | 4 | 1
O=C(CC1(O)C(=O)N(CCc2ccccc2)c2ccccc21)c1ccco1 (stereo not drawn) | -3 | 0.3 | -3 | 74* | 71* | 0.3
COc1cccc(OCC(O)CN2CCC(C)CC2)c1 (stereo not drawn) | 1 | 0.8 | 17 | 18 | -7 | 1.1
COC(=O)c1cc2oc(C)cc2n1CC(=O)N(C)c1ccccc1 | 3 | 0.8 | -18 | 19 | 64* | 0.4
CC(=O)OC(C(=O)Nc1ccccc1)C(C)S(=O)(=O)c1ccccc1 (stereo not drawn) | 1 | 0.7 | 8 | 32 | 65* | 0.3
O=c1c2c3nc4ccccc4nc3n(/N=C/c3ccco3)c2ncn1CCC1=CCCCC1 | 9 | 0.4 | -5 | 58* | 55* | 0.5
COc1ccccc1N(CC(=O)NCCSC(C)(C)C)S(C)(=O)=O | -2 | 1.1 | -1 | -9 | 16 | 0.8
N#CCCn1cnc2c(=S)nc[nH]c21 | -1 | 1.1 | -18 | -8 | -5 | 1.1
COCCCNc1nc2c(c(=O)[nH]c(=O)n2C)n1CCCc1ccccc1 | -1 | 0.6 | 22 | 39 | 70* | 0.3
COc1ccc(S(=O)(=O)N(C)CC(=O)N2CCOCC2)cc1Cl | -5 | 1 | 5 | 4 | 10 | 0.9
Cc1cc(S(=O)(=O)N2CCCC2)ccc1OCC(=O)NCc1ccco1 | 5 | 0.5 | -14 | 50* | 40 | 0.6
COc1cc(/C(C)=N/NC(=O)Cc2c(C)[nH][nH]c2=O)ccc1O | 3 | . | -16 | . | . | .
COc1ccc(Cl)cc1-c1nc(-c2ccncc2)no1 | -4 | 0.6 | 3 | 38 | 79* | 0.2
